The list is not random: actives were taken first. Their share in the collection is about 6.8%.
Cy5 interf NS3h – Cy5 fluorescence interference, HCV helicase counter-screen. Cy5-dT15 DNA with NS3h; actives lie on both sides; signal over control mean, under 1 quenches. hit rate 6% among 16,000. fluorescence interference ratio at 100 µM;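 active = compound fluorescence over control fluorescence at most 0.8, a quencher, or at least a set upper limit, an enhancer; inactive = ratio between 0.8 and the set upper limit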
HCV NS3h FP – blocks HCV NS3 helicase binding to DNA. NS3h Cy5-dT15 DNA binding, fluorescence polarization. inhibition, % at 100 µM. hit rate 1.6% among 16,000;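 active = inhibition above the average over every tested compound plus 3 SD, cut at about 40% in these data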
Of the large screens only hits and unclear results are named; the others gave an inactive call.

O=C1OC(c2ccc(F)cc2)=N/C1=C\c1ccc(Cl)cc1	none
COc1cc(/C=C2\NC(=S)NC2=O)ccc1Oc1ccc([N+](=O)[O-])cn1	none
CCOC(=O)C1=C(C)N=c2s/c(=C\c3ccc(F)cc3)c(=O)n2C1c1cccs1 (centres undefined)	none
O=C(Nc1ccc(S(=O)(=O)N2CCCCCC2)cc1)c1cccc([N+](=O)[O-])c1	none
O=C(COc1ccc(Br)cc1)Nc1ccc(Cl)cn1	none
O=C(CCN1C(=O)c2ccccc2C1=O)Nc1ccccc1C(=O)N1CCOCC1	none
N#CC1CC(c2ccccc2)=NN1c1ccccc1 (centres undefined)	none
Cc1nc2sc3c(c2c2nncn12)CCCC3	Cy5 interf NS3h 0.664
CC1=C(C(=O)OC2CCCC2C)C(c2ccccc2)NC(=O)N1 (centres undefined)	none
O=C(CC1c2ccccc2Oc2ccccc21)NCCOc1ccccc1	Cy5 interf NS3h 0.671
Cc1ccc(-n2nc(C)c(-c3cccc([N+](=O)[O-])c3)c2C)cc1Cl	Cy5 interf NS3h 0.65
O=C(Nc1ccc(C(F)(F)F)cc1)c1ccc2c(c1)C(=O)N(CC1CCCO1)C2=O (centres undefined)	none
CCc1cc(C)cc(OCCn2cc(C=C3C(=O)NC(=S)NC3=O)c3ccccc32)c1	none
Cc1nc(=O)c(-c2ccccc2)c(C)n1-c1ccc(OCC(=O)O)cc1	none
O=C(Nc1ccccc1CO)c1cccc(F)c1	none
Cc1c(Cl)c([N+](=O)[O-])nn1CC(=O)N1CCCC1	none
CN(C1=NC(=O)/C(=C\C(Cl)=C\c2ccc([N+](=O)[O-])cc2)S1)c1ccc(O)cc1	Cy5 interf NS3h 0.4
CCOc1cc(C=C2C(=O)NC(=O)NC2=O)ccc1OCCOc1ccccc1C	none
CC(NC(=O)c1ccc(Br)cc1)c1ccccc1 (centres undefined)	Cy5 interf NS3h 0.79
O=C(O)C(Cc1ccccc1)N1C(=O)/C(=C/C(Cl)=C/c2ccc([N+](=O)[O-])cc2)SC1=S (centres undefined)	Cy5 interf NS3h 0.78
Cc1ccc(N2NC(=O)/C(=C/c3ccc(C)c([N+](=O)[O-])c3)C2=O)cc1Cl	none
CS(=O)(=O)N(CC(O)Cn1c2ccc(Cl)cc2c2cc(Cl)ccc21)c1ccccc1 (centres undefined)	none
C=C(C)COc1ccc2ccc(=O)oc2c1	none
C=CCc1c(C)nc2c(C)c(-c3ccc(C)cc3)[nH]n2c1=O	none
COc1ccc(CC(=O)NCC2CCCO2)cc1OC (centres undefined)	none
CC(=O)Oc1cccc(N2C(=O)c3ccc(C(=O)Nc4cccc(C(=O)NCC(C)C)c4)cc3C2=O)c1	Cy5 interf NS3h 0.73
CCOC(=O)c1ccc(NC(=O)c2ccc(OCC(C)C)cc2)cc1	none
COC(=O)C1=C(C)N(c2ccccc2)/C(=C\c2ccc(OCC(=O)Nc3ccccc3OC)cc2)C1=O	none
COc1cc(/C=C2/SC(=S)N(CCC(=O)Nc3ccccc3C(=O)O)C2=O)cc(OC)c1OC	none
C=CCNC1=C(Cl)C(=O)N(c2ccc(C)cc2C)C1=O	none
COc1ccc(-c2cn3cccc(C)c3n2)cc1Br	none
O=[N+]([O-])c1ccc(NC(=NS(=O)(=O)c2ccc(Cl)cc2)c2ccccc2)cc1	none
CCCCOc1ccc(C(=O)Nc2ccc(Cl)cn2)cc1	none
CC(=O)CC(=O)Nc1ccc(Cl)c(Cl)c1	none
CS(=O)(=O)N(CC(=O)Nc1cccc2ccccc12)c1cccc(Cl)c1	none
O=C(Nc1cccc(Cl)c1)c1ccccc1Br	Cy5 interf NS3h 0.8
O=C(COc1ccccc1)Nc1ccncc1	none
COc1cccc(C(=O)Nc2nnc(-c3ccc([N+](=O)[O-])cc3)s2)c1	none
CCC(=O)Nc1ccc(C(=O)Nc2c[nH]c(=O)[nH]c2=O)cc1	none
CC(=O)NC(NC(=S)Nc1cccc(Cl)c1)C(Cl)(Cl)Cl (centres undefined)	Cy5 interf NS3h 1.2
CCOC(=O)C1=C(C)N=c2s/c(=C/c3ccccn3)c(=O)n2C1c1ccccc1Cl (centres undefined)	none
O=C1CSC2(N1)C1CC3CC(C1)CC2C3 (centres undefined)	Cy5 interf NS3h 1.2
C=CCOC(=O)C1=C(C)NC(C)=C(C(=O)OCC=C)C1c1ccc(OC)c(OC)c1	Cy5 interf NS3h 0.8
CC(C)(C)c1ccc(OCC(=O)Nc2cccc(C(=O)Nc3nccs3)c2)cc1	Cy5 interf NS3h 0.8
COc1ccc(CNC(=O)C(=O)NCc2ccccc2)cc1	Cy5 interf NS3h 0.73
COc1ccc(/C(C)=N\N=C2/NC(=O)C(CC(=O)Nc3cc(Cl)ccc3Cl)S2)cc1 (centres undefined)	Cy5 interf NS3h 1.22
O=S(=O)(Nc1ccc(O)cc1)c1ccc(Br)cc1	none
Cc1cccc(/C(N)=N\OC(=O)c2ccc(Br)cc2)c1	none
COc1ccc(CCNC(=O)C(=O)Nc2cccc(Cl)c2Cl)cc1OC	none
COc1ccc(NC(=O)CSC(N)=O)c(OC)c1	none
O=C(O)CCC(=O)Nc1ccc2nn(-c3ccccc3)nc2c1	none
Cc1c(Cl)cccc1NC1CS(=O)(=O)CC1O (centres undefined)	none
Cc1cc([N+](=O)[O-])ccc1-c1ccc(C(=O)Nc2ccc(Cl)cn2)o1	Cy5 interf NS3h 0.77
CCc1ccc(NC(=S)NC(=O)/C=C/c2ccccc2)cc1	HCV NS3h FP 49
COc1ccc(CNc2ccc3c(c2)ncn3-c2ccc(OC)cc2)cc1	none
Cc1ccc(C(=O)Nc2ccc(I)cc2)cc1[N+](=O)[O-]	none
O=C1N/C(=N/N=C\c2ccccc2O)SC1Cc1ccc(Br)cc1 (centres undefined)	HCV NS3h FP 52
CCOC(=O)N(Cc1ccccc1)C(C(=O)O)C(C(=O)O)N(Cc1ccccc1)C(=O)OCC (centres undefined)	none
COc1cc(C=C2C(=O)NC(=S)NC2=O)ccc1OCc1ccc(Cl)cc1	Cy5 interf NS3h 0.678
COc1cccc(N2C(=O)/C(=C/c3ccccc3Cl)SC2=S)c1	none
O=C1OC(/C=C/c2ccccc2)=NC/1=C/c1ccccc1	Cy5 interf NS3h 0.78
CCOc1ccccc1NC(=O)c1cncc(Br)c1	none
CC(=O)c1ccc(NC(=S)NC(NC(=O)c2ccc(C)cc2)C(Cl)(Cl)Cl)cc1 (centres undefined)	none
CC1=C(C(=O)Nc2ccccc2Cl)C(c2ccc(Br)cc2)NC(=S)N1 (centres undefined)	none
O=C(Nc1ccc2nn(-c3ccccc3)nc2c1)c1ccc(Cl)c([N+](=O)[O-])c1	Cy5 interf NS3h 0.44
CCOC(=O)C1=C(N)Oc2ccc3ccccc3c2C1c1ccc(Br)cc1 (centres undefined)	none
CCOC(=O)C1=C(C)N=c2s/c(=C\c3ccc([N+](=O)[O-])o3)c(=O)n2C1c1ccc(C)cc1 (centres undefined)	Cy5 interf NS3h 0.752
CCOC(=O)c1cnc2cc(-c3ccccc3Cl)[nH]n2c1=O	none
CN(C)c1cccc(NC(=O)c2cc3ccccc3o2)c1	none
O=c1/c(=C/c2ccccc2OS(=O)(=O)c2ccccc2[N+](=O)[O-])sc2nc3ccccc3n12	none
O=C(CN(c1cccc(Cl)c1)S(=O)(=O)c1ccccc1)NCCSc1nc2ccccc2s1	none
COc1ccc(C)cc1NC(=O)c1ccc(Cl)c(Cl)c1	none
COCCCNC(=O)C(=O)NCCc1ccc(OC)cc1	Cy5 interf NS3h 0.74
O=C(NCC1CCCO1)c1cc2nc(-c3ccccc3)cc(-c3ccccc3)n2n1 (centres undefined)	Cy5 interf NS3h 0.62
CCOC(=O)CCc1c(C)nc2cc(-c3cccc(F)c3)[nH]n2c1=O	none

Assay outcomes deposited in PubChem by Milwaukee Institute for Drug Discovery.
